PubChem BioAssay (NCI)
Compounds without any hit were thinned out: in the full panel of roughly 83,000, 20% have a hit.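 Step 1: grow cells in 96-well plates. Step 2: add test compound at a single concentration. Step 3: incubate 48 h. Step 4: record percent growth.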 A number with no mark means an inactive call. Active and inactive are the calls of the source. The calls were made as follows: active = growth percent below 10; inactive = the rest.

Test system: HL-60(TB) leukemia
Test: NCI-60 one-dose screen, 48 h (100 = growth as untreated, 0 = no growth, -100 = all killed)
Conditions: 10 µM unless noted

| Structure (SMILES) | growth |
| --- | --- |
| CCNCCNc1cc(-c2cccc(C(F)(F)F)c2)c(C#N)c2nc3ccccc3n12 | -58.7% (active) |
| O=C(Nc1ccc(N2CCNCC2)cc1)c1[nH]ncc1Nc1cc(Oc2ccccc2)ncn1 | -49.6% (active) |
| O=C(CN1C=NC2C(N3CCOCC3)=NC=NC21)c1ccc(Br)cc1 (stereo not given) | 102% |
| COc1ccc(C(=O)N2c3ccccc3Sc3ccccc32)c(F)c1 | 15.4% |
| COc1ccccc1N1C(=N)S/C(=C\c2ccc(OCc3ccccc3F)cc2)C1=O | 112% |
| Cc1ccc(NC(=O)NC2CCCCC2)cc1 | 63.1% |
| COc1cc(/C=C/c2cc(/C=C/c3ccc(O)c(OC)c3)n(-c3ccccc3)n2)ccc1O | -42.2% (active) |
| CC(C)(C)c1cc(Cl)c(O)c(CNCCO)c1 | 117% |
| O=C(CBr)c1ccc(OC(=O)c2ccccc2)cc1 | 95.5% |
| CCc1nc2cc(F)c(/C=C/C(=O)NO)cc2c(=O)n1CCc1ccccc1 | 0.13% (active) |
| c1ccc(CCNc2ncnc3[nH]ncc23)cc1 | 79.6% |
| COc1ccc2c(c1)c(-c1nc(-c3cn(C)c4ncccc34)cs1)cn2CCCN1CCCCC1 | 4.1% (active) |
| CC(=O)Nc1ccc(NC(C)=O)c2c1C(=O)c1ccccc1C2=O | 154% |
| COc1c(OCCCN2CCOCC2)ccc2c3n(c(=NC(=O)c4cnc(N)nc4)nc12)CCN3 | 11.3% |
| CCCCCCn1c(-c2ccc(C(=O)O/N=C(\N)c3ccc4c(c3)OCO4)cc2)nc(-c2ccccc2)c1-c1ccccc1 | -51.1% (active) |
| CCN(CC)Cc1cc(Nc2c3ccccc3nc3cc(Cl)ccc23)ccc1O | -37.5% (active) |
| CCN(CC)CCC(CNc1ccnc2cc(Cl)ccc12)c1ccccc1 (stereo not given) | 58.5% |
| CCCCCCOc1ccc(/C=N/NC(N)=S)cc1 | 8.79% (active) |
| CC(C)c1ncc([N+](=O)[O-])n1C | 118% |
| COC(=O)[C@@H]1CCCN1C(=O)[C@@H]1CCCN1C(=O)[C@H](Cc1ccccc1)NC(=S)Nc1cc(C(F)(F)F)cc(C(F)(F)F)c1 | 55.7% |

| Structure (SMILES) | growth |
| --- | --- |
| COc1ccc(/C=C(\C#N)C(=O)Nc2cccc(Nc3nc(SC)nc(-c4cccc([N+](=O)[O-])c4)c3C#N)c2)cc1OC | 95% |
| O=C1Cc2c([nH]c3ccc([N+](=O)[O-])cc23)-c2ccccc2N1 | -33.8% (active) |
| CCCN(CCC)CN(CCC)CCC | 93.5% |
| CC(C)(C)CC(N)=O | 120% |
| CC[C@H](Nc1cc(C)nc(N)n1)c1nc2cccc(NCc3ccc(C(=O)NO)cc3)c2c(=O)n1-c1ccccc1 | 2.35% (active) |
| COc1cc(NCCC2CCCCN2)c2ncccc2c1OC (stereo not given) | 0.805% (active) |
| Fc1cccc(-c2ccc3c(c2)C2(CCNCC2)CN3)c1 | 108% |
| COc1ccc(-c2ccc(=O)oc2-c2cc(OC)c(OC)c(OC)c2)cc1O | -55.6% (active) |
| Cc1nn(CCO)c(C)c1N=[N+]([O-])c1c(C)nn(CCO)c1C | -45.8% (active) |
| Cc1ccc(F)cc1NC(=O)c1cc(Cl)ccc1Nc1ccccc1 | 51.6% |
| C=CCNCCC#N | 109% |
| CC(C)(C)OC(=O)N1Cc2cc3ccccc3nc2C1CO (stereo not given) | 92.8% |
| COc1ccc(-c2c(C)nn3c(NCCN4CCOCC4)cc(C)nc23)cc1OC | 107% |
| Oc1ccccc1C=Nc1ccccc1N=Cc1ccccc1O.[Cu+2] | 55.8% |
| O=C1c2cc3c(cc2-c2c1c1cc(F)c(F)cc1c(=O)n2CCCn1ccnc1)OCO3 | -15.4% (active) |
| CNC(=O)c1ccccc1Sc1ccc2c(/C=C/c3ccccn3)n[nH]c2c1 | 12.6% |
| CN(C)CCn1c(=O)c2ccccc2n2nc3ccccc3c12 | 70.3% |
| Cc1cc2nc(C(Cl)Cl)nc(-c3ccccc3)n2n1 | -14.1% (active) |
| O=C1C=CC2(NN=C(c3ccccc3)N2c2ccc(Cl)cc2)c2cccc(O)c21 (stereo not given) | 23.5% |
| O=C(Nc1c(Cl)cc(Cl)cc1Cl)ON=C1CCCCC1 | 101% |
